# Inconclusive results are not listed. A call without a number means that no potency is given here. The source made the active and inactive calls. Unless noted, calls follow the shape of the dose curve; as a rule, active = well fitted inhibition curve with a large enough effect; inconclusive = small, poorly fitted or top-dose-only effect; inactive = flat fitted curve, though single readings scatter.
# Assays:
# [1] = target: Luciferin 4-monooxygenase (Photinus pyralis) (UniProt P08659); assay: Biochemical firefly luciferase enzyme assay for NPC (AID 624030);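 also: purified P. pyralis luciferase at 10 nM with luciferin and ATP substrate; nearly all actives have a fitted effect of over 70% in size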
# Summary of the method: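 Direct inhibition of firefly luciferase enzyme (10 nM final, 50 mM Tris Acetate) assessed by luminescence within 5 minutes. Percent activity scaled between DMSO and PTC124 positive control, with concentration-effect curves classified by fit quality and response.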
# [2] = qHTS for Inhibitors of the Functional Ribonucleoprotein Complex (vRNP) of Lassa (LASV) Arenavirus: LASV Primary Screen - GLuc reporter signal (AID 1347082; calls by dose curve; tested in HEK293 reporter line; also: nearly all actives have a fitted effect of over 60% in size; also: potency is read from the fitted curve at half-maximal effect)
# [3] = qHTS for Inhibitors of the Functional Ribonucleoprotein Complex (vRNP) of Lassa (LASV) Arenavirus: Viability assay - alamar blue signal for LASV Primary Screen (AID 1347083; calls by dose curve; tested in HEK293 reporter line; also: nearly all actives have a fitted effect of over 80% in size)
# [4] = qHTS for Inhibitors of the Functional Ribonucleoprotein Complex (vRNP) of Lymphocytic Choriomeningitis Arenaviruses (LCMV): Viability assay - alamar blue signal for LCMV Primary Screen (AID 1347085; calls by dose curve; tested in HEK293 reporter line; also: nearly all actives have a fitted effect of over 80% in size)
# [5] = target: Nucleoprotein (Lymphocytic choriomeningitis virus (strain Armstrong)) (UniProt P09992); assay: qHTS for Inhibitors of the Functional Ribonucleoprotein Complex (vRNP) of Lymphocytic Choriomeningitis Arenaviruses (LCMV): LCMV Primary Screen - GLuc reporter signal (AID 1347086; calls by dose curve; also: nearly all actives have a fitted effect of over 70% in size)
# astro = assay: Drug repurposing screens with cells derived from glioblastoma tumor samples (AID 1345199); details: viability, ATP luminescence, 48 h; series mostly up to 45.9 µM; also: potency is read from the fitted curve at half-maximal effect; nearly all actives have a fitted effect of over 40% in size
# Summary of the method: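 Four patient lines of CD133+ GBM neurospheres were screened at several concentrations; hits were retested in those lines plus three slower-growing GBM lines, using 48-hour treatment and ATP-based viability.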
# Sequence of Luciferin 4-monooxygenase (Photinus pyralis) (P08659 whole entry, looked up): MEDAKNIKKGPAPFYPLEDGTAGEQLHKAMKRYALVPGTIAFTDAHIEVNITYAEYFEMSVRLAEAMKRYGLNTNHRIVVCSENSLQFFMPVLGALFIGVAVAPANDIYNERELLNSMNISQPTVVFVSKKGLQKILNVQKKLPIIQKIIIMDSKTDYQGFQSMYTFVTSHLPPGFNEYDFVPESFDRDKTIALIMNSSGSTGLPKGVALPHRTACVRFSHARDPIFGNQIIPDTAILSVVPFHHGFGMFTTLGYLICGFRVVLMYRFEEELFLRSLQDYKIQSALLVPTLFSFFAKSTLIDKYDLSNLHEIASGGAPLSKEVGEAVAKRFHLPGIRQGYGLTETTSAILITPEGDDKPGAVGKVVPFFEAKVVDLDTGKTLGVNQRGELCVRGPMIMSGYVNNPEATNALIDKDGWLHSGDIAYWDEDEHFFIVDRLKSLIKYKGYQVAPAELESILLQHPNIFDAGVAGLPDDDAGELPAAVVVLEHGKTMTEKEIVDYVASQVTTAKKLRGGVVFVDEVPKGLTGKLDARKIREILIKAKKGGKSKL
# Sequence of Nucleoprotein (Lymphocytic choriomeningitis virus (strain Armstrong)) (P09992 whole entry, looked up): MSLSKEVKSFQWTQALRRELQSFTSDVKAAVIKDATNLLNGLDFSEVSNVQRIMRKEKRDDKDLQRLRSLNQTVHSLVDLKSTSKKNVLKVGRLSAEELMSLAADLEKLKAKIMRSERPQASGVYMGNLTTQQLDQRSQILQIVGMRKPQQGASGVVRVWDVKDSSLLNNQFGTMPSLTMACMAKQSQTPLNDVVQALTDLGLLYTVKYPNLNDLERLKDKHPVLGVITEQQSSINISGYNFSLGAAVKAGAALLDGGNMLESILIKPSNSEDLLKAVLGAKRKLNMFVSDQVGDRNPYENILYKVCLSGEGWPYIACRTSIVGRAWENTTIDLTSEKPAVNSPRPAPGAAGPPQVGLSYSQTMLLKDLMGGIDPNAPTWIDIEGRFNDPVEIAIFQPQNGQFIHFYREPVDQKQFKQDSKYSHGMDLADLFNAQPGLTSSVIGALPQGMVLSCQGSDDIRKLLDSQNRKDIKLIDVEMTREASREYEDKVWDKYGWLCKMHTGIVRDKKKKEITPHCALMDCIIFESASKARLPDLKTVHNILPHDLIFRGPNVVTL
smiles,measurement,setting,value
CCCCCc1cc(O)c2c(c1)OC(C)(C)c1ccc(C)cc1-2,Potency,[1],inactive
same,Potency,[2],inactive
same,Potency,[3],inactive
same,Potency,[4],inactive
same,Potency,[5],inactive
same,Potency,astro,22.4 µM (active)
C/C=C1\NC(=O)[C@H](CC(N)=O)N(C)C(=O)C([C@@H](C)O)NC(=O)C(CCCc2ccc(OC)cc2)NC(=O)[C@H](C(C)C)NC(=O)/C(=C\C)NC(=O)[C@H](O)[C@@H](C[C@@H](O)CCCCCCC)NC(=O)[C@H](C)NC(=O)CN(C)C(=O)[C@H](CCC(N)=O)NC1=O (some centres undefined),Potency,[2],inactive
CCCNC(=O)[C@H]1O[C@H]1C(=O)N[C@H](C(=O)N1CCC[C@@H]1C(=O)OC)C(C)CC (some centres undefined),Potency,[2],27.3 µM (active)
O=C(/C=C/c1ccccc1)NCCc1ccccc1,Potency,[2],inactive
